High-throughput results: PubChem BioAssay, NMMLSC
AGP1-GFP MLPCN: modulators of AGP1-GFP expression in yeast TOR pathway, primary screen, cell-based, multiplex flow cytometry, S. cerevisiae, MLPCN library. 0.02% of 320,000 active. GFP response vs DMSO, % at 10 µM. 3 h; GFP as percent of DMSO wells;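 active = GFP response relative to DMSO above a set limit, near screen average plus 3 SD, cut at about 150% in these data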;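 also: median GFP channel fluorescence of the gated AGP1 strain per well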
Efflux pump mplx: inhibitors of Candida efflux pumps in yeast, primary screen, S. cerevisiae, Nile Red, multiplex | S. cerevisiae Candida pump triplex | inhibition, % at 10 µM | 0.44% of 330,000 active | AID 485275, 2010;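 active = plate passing quality check with inhibition over a set limit, or well fluorescence over plate mean plus 4 SD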;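 also: Nile Red retained in pooled yeast measured as flow cytometry median fluorescence; 0% = buffer negative control and 100% = Enniatin B positive control; higher means more Nile Red kept so more efflux inhibition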
RPL19A TOR yeast: RPL19A-GFP expression modulators in yeast, primary screen, cell-based, S. cerevisiae, multiplex flow cytometry, MLPCN; percent response vs DMSO, % at 10 µM; S. cerevisiae RPL19A-GFP strain, 3 h; hits give low values; 0.3% of 330,000 active;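 active = percent response vs DMSO below 50%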;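 also: median channel GFP fluorescence of the barcoded RPL19A-GFP strain; ratio of sample median GFP to plate DMSO average so 100% = DMSO; lower means less RPL19A-GFP as with rapamycin TOR inhibition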
LAP4 TOR yeast: modulators of LAP4-GFP expression in yeast, primary screen, S. cerevisiae, multiplex flow cytometry, MLPCN library; 3 h; median GFP as percent of DMSO wells; GFP response vs DMSO, % at 10 µM; 0.34% of 320,000 active; AID 2023, 2009;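 active = GFP response vs DMSO above a set limit, about the screen mean plus 3 SD, cut at about 150% in these data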
CIT2-GFP yeast: modulators of CIT2-GFP expression in yeast, primary screen, S. cerevisiae, GFP fusion, multiplex flow cytometry, MLPCN library; GFP response vs DMSO, % at 10 µM; AID 2029, 2009; S. cerevisiae CIT2-GFP strain, 3 h; 100 means same as DMSO wells; 0.065% of 320,000 active;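 active = GFP response relative to DMSO above a set limit, near the screen mean plus 3 SD, cut at about 150% in these data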;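 also: ratio of well median GFP fluorescence to mean of DMSO wells on the plate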
MEP2 TOR yeast: modulators of MEP2-GFP levels in yeast, primary screen, S. cerevisiae, multiplex flow cytometry, MLPCN library; S. cerevisiae MEP2-GFP strain, 3 h; 100% = DMSO control level; GFP response vs DMSO, % at 10 µM; 0.51% of 330,000 active;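 active = GFP response versus DMSO above a set limit, roughly screen mean plus 3 SD, cut at about 180% in these data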;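 also: median GFP fluorescence of the barcode-gated MEP2-GFP cells per well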
LAP4 cherry2: LAP4-GFP expression modulators in yeast, confirmation, cell-based, second cherry pick, flow cytometry; S. cerevisiae LAP4-GFP strain, 3 h; 20% of 590 active; GFP response vs DMSO, % at 10 µM; shares compounds with LAP4 TOR yeast; AID 2621, 2010;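 active = GFP signal as percent of the solvent control above about 150%, meaning raised reporter expression, limit read from the data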;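 also: ratio of well median GFP fluorescence to plate DMSO mean so 100% = DMSO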
MEP2 cherry2: modulators of MEP2-GFP levels in yeast, confirmation, S. cerevisiae, flow cytometry GFP, second cherry picks; shares compounds with LAP4 TOR yeast; S. cerevisiae MEP2-GFP strain, 3 h; GFP response vs DMSO, % at 10 µM; 10% of 590 active; AID 2622, 2010;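 active = GFP signal above 150% of the solvent control wells, that is a rise of more than half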;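 also: median channel GFP fluorescence of all gated yeast cells per well; ratio of median GFP to plate DMSO average so 100% = DMSO level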
RPL19A GFP CP2: RPL19A-GFP modulators in TOR pathway yeast, confirmation, cell-based, S. cerevisiae, flow cytometry, second cherry pick | GFP response vs DMSO, % at 10 µM | S. cerevisiae RPL19A-GFP strain, 3 h; hits give low values; 100% means same as DMSO wells | 3% of 590 active | AID 2623, 2010 | shares compounds with LAP4 TOR yeast;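 active = under 65% GFP response relative to DMSO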;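 also: median GFP channel fluorescence per well over the all cells gate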
CIT2 GFP CP2: modulators of CIT2-GFP expression in yeast, confirmation, flow cytometry, second cherry pick, single plex; shares compounds with LAP4 TOR yeast; S. cerevisiae CIT2-GFP strain, 3 h; DMSO control wells read 100%; GFP response vs DMSO, % at 10 µM; 8% of 590 active;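 active = GFP response vs DMSO above about 150%, limit read from the data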;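 also: median green fluorescence per well over all gated yeast cells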
AGP1 GFP CP2: AGP1-GFP expression modulators, hit retest, confirmation, cell-based, flow cytometry, S. cerevisiae, cherry pick set 2. shares compounds with LAP4 TOR yeast. S. cerevisiae AGP1-GFP strain, 3 h. percent response vs DMSO, % at 10 µM. 590 tested, under 10 active;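 active = over 150 percent of DMSO response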;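 also: median GFP channel fluorescence over all cells without mother daughter split; sample median GFP divided by mean DMSO control so 100% equals DMSO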
s288c autofluor: compound autofluorescence in yeast s288c, dose response, artefact control for yeast TOR pathway GFP screen, s288c strain; fluorescence change (kMESF span) at 33 µM; S. cerevisiae s288c, 520 nm autofluorescence, flow cytometry, 3 h; hits give high values; zero means same as solvent-only cells; 610 tested, under 10 active; AID 2757, 2010; shares compounds with LAP4 TOR yeast;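 active = fluorescence span over the dose series, or activity score, above about 33, limit read from the data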
Yeast autofl DR: autofluorescence of compounds in yeast s288c, dose response, artefact control for yeast TOR pathway GFP screen, primary hits, KU SAR, s288c parental; shares compounds with LAP4 TOR yeast; S. cerevisiae s288c parental, compound autofluorescence, flow cytometry, 3 h; fluorescence change (span) at 33 µM; 110 tested, under 10 active;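 active = fluorescence change span, or the activity score built from it, above 25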
TORC1 bypass: wild-type yeast growth inhibition sparing TORC1 bypass cells, mechanism study for yeast TOR pathway GFP screen, BY4741 wild type, TORC1 bypass strain; shares compounds with LAP4 TOR yeast; S. cerevisiae BY4741 spot growth rating, 48-72 h; hits give low values; growth rating (0-3) at 30 µM; 120 tested, under 10 active; AID 504456, 2011;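 active = growth rating at most 1 for wild type yeast while the TORC1 bypass strain still grows fully, rated 3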
* hit, by the source's call; · = no result given. The list is not random: actives were taken first. Their share in the collection is about 1.3%.

SMILES	AGP1-GFP MLPCN	Efflux pump mplx	RPL19A TOR yeast	LAP4 TOR yeast	CIT2-GFP yeast	MEP2 TOR yeast	s288c autofluor	others
O=c1[nH]c(-c2ccc(Cl)cc2)cs1	81	0	63	120	84	94	0.1	LAP4 cherry2=104;MEP2 cherry2=112;RPL19A GFP CP2=99;CIT2 GFP CP2=102;AGP1 GFP CP2=105
C#CCOCCOCCOCCNc1nc(N2CCN(C(=O)CCCCCCCCCCNC(=O)[C@@H](CCC(=O)O)n3cc(CCCCCN)nn3)CC2)nc(N2CCN(C(=O)CCCCCCCCCCNC(=O)[C@H](CCCCN)n3cc(C[C@@H](C)CC)nn3)CC2)n1	91	0	74	198*	88	94	0.1	LAP4 cherry2=124;MEP2 cherry2=176*;RPL19A GFP CP2=89;CIT2 GFP CP2=120;AGP1 GFP CP2=118
CC1=C(C)/C(=N\OS(=O)(=O)c2ccccc2)C=CC1=O	74	0	82	255*	91	89	0.31
N#CC1(c2ccc(NC(=O)c3ccccc3F)cc2)CCCC1	106	0	100	96	97	101	·
O/C=c1\ccc2cccc3nc(C(F)(F)F)nc1c23	104	3.0*	115	173*	242*	233*	8.4
COC(=O)Nc1ccc(S(=O)(=O)N2CCCC(C(=O)NCC3CCCO3)C2)cc1 (configuration not stated)	104	0	100	102	98	100	·
O=C1C2C3C=CC(CO)(O3)C2C(=O)N1c1ccc(-c2ccccc2)cc1 (configuration not stated)	77	1.7*	73	263*	61	84	0.71
Cc1cc(-c2cc(C(=O)Nc3ccccc3)on2)nc(NCC2CC2)n1	87	0	98	108	96	92	·	LAP4 cherry2=102;MEP2 cherry2=121;RPL19A GFP CP2=103;CIT2 GFP CP2=104;AGP1 GFP CP2=105
O=S(=O)(CCN(CCS(=O)(=O)C(F)(F)F)CC1CCCO1)C(F)(F)F (configuration not stated)	79	0	90	243*	102	95	0.62	Yeast autofl DR=0.24;TORC1 bypass=3
CCN1CCN(c2cc(C)c3cc(NC(=O)c4cccc(OC)c4)ccc3n2)CC1	49	0	60	100	90	154	·	LAP4 cherry2=102;MEP2 cherry2=96;RPL19A GFP CP2=101;CIT2 GFP CP2=118;AGP1 GFP CP2=99
COc1ccc(N=Cc2nc(-c3ccccc3)oc2OC(=O)c2ccccc2)cc1	88	0	106	74	100	99	-0.31
CS(=O)(=O)c1ccc(-c2csc(-c3cccnc3)n2)cc1	84	0	89	86	89	89	·
COc1ccnc(Oc2ccc(Cl)cc2)c1C#N	101	0	100	104	100	103	·
CCOC(=O)CSC1=NC(=O)/C(=C\c2ccc(Cl)cc2)S1	83	0	94	184*	73	87	0.21	Yeast autofl DR=0.16;TORC1 bypass=3
CCOc1cc(/C=N/NC(N)=O)ccc1OCC(=O)Nc1ccc(C)c(C)c1	106	0	97	106	99	100	·
Cc1ccc(C(=O)O/N=C(\N)Cc2cccs2)c(Cl)c1	54	0	87	232*	129	108	0.9
CSc1nnc2c3cc(F)ccc3n(C)c2n1	67	0	64	87	79	102	0.51	LAP4 cherry2=99;MEP2 cherry2=98;RPL19A GFP CP2=57*;CIT2 GFP CP2=96;AGP1 GFP CP2=61;Yeast autofl DR=0.22;TORC1 bypass=3
O=C(COC(=O)c1ccccn1)c1cccc(Br)c1	95	1	107	108	91	101	·
COc1cc(C2CC(=O)Oc3cc(C)cc(C)c32)cc(OC)c1OC (configuration not stated)	·	0	·	·	·	·	·
O=C(Nc1ccccc1)C(Cl)C(=O)c1ccccc1 (configuration not stated)	86	0	101	130	93	97	·	LAP4 cherry2=120;MEP2 cherry2=114;RPL19A GFP CP2=105;CIT2 GFP CP2=125;AGP1 GFP CP2=107
O=C(Nc1ccc(Cl)cn1)Nc1ccc(Cl)cn1	103	0	104	103	101	98	·
CC(Oc1ccc(Br)cc1)C(=O)Nc1nc(-c2ccccn2)cs1 (configuration not stated)	72	0	101	168*	96	98	1.1	Yeast autofl DR=0.29;TORC1 bypass=3
CN(Cc1cnc2nc(N)nc(N)c2n1)c1ccc(C(=O)N[C@@H](CCC(=O)O)C(=O)O)cc1	97	0	84	233*	58	90	0.51	LAP4 cherry2=273*;MEP2 cherry2=128;RPL19A GFP CP2=93;CIT2 GFP CP2=93;AGP1 GFP CP2=127
COc1ccc(N=Nc2ccc(O)c3ncccc23)cc1	98	0	96	215*	102	116	0.51
COc1ccccc1NC(=O)CN1CCN(CC(=O)Nc2ccc(C)c(F)c2)CC1	103	0	105	99	106	110	·
